Experiment [1] addresses Catechol O-methyltransferase (Homo sapiens) (UniProt P21964). The experiment can be described thus: Confirmatory Screen for Target Class Profiling of Small Molecule Inhibitors of Methyltransferases (AID 1745852; calls by dose curve; note: potency is the fitted concentration of half-maximal effect; for activity change, negative = inhibition: % is set by controls: 0 for no effect and ±100 for the full control effect). Particulars: MTase-Glo luminescence, SAH detection, recombinant enzyme; measured here: COMT max response; stronger effect = lower value.
The target in experiment [2] is Guanidinoacetate N-methyltransferase (Homo sapiens) (UniProt Q14353). The description is as above. Particulars: MTase-Glo luminescence, SAH detection, recombinant enzyme; activity change, negative = inhibition: at 57.3 µM (top of the series) unless noted; series mostly up to 57.3 µM.
The target in experiment [3] is Nicotinamide N-methyltransferase (Homo sapiens) (UniProt P40261). The description is as above. Particulars: MTase-Glo luminescence, SAH detection, recombinant enzyme; measured here: NNMT max response; stronger effect = lower value.
Experiment [4] addresses Phenylethanolamine N-methyltransferase (Homo sapiens) (UniProt P11086). Described as above. Particulars: MTase-Glo luminescence, SAH detection, recombinant enzyme; measured here: PNMT max response; stronger effect = lower value.
Experiment [5] is described as follows: NCATS anti-infectives library activity on HEK293 viability as a counter-qHTS vs the C. elegans viability qHTS (AID 1745854).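 Note: HEK293 cells exposed to compounds for 24 hr before the viability read; % is set by controls: 0 for no effect and ±100 for the full control effect.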 Particulars: HEK293 viability counter-screen; series mostly up to 41.8 µM. The essentials:
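HEK293 cells (1,500/well) exposed 24 hr at 37C to 1:5 titrations, up to 41.7 uM final; counter-screen to a C. elegans viability qHTS. Viability by CellTiter-Glo luminescence after 10 min at room temperature; digitonin as control.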
On the technique in general: qHTS replaces the single test concentration by a dilution series.

Experiment [6] concerns the target Glutathione peroxidase 1 (Homo sapiens) (UniProt P07203). The experiment can be described thus: Primary qHTS Assay for Inhibitors of Recombinant Selenoprotein Glutathione Peroxidase 1 (GPX1) (AID 1845191). Note: nearly all actives have a fitted effect of over 65% in size. Particulars: recombinant GPX1, GR-coupled NADPH fluorescence, 15 min; series mostly up to 48.8 µM. The essentials: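 10 nM GPX1 + cpd, 30 min RT; start w/ 1 mM GSH, 0.5 mM cumene hydroperoxide, 0.5 mM NADPH, 100 nM GR, 0.01% BSA; buffer 50 mM Tris-HCl pH 7.5, 2 mM EDTA, 150 mM NaCl; Fl 340/450, 0 & 15 min.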

Records with an inconclusive call do not appear. Activity calls are given as the source filed them. Unless noted, calls come from the whole dose curve; as a rule, active = well fitted curve in the direction sought with a large enough effect; inconclusive = small, poorly fitted or top-dose-only effect, or another doubt; inactive = no such curve, though single readings can be large; an effect the other way counts as inactive or inconclusive.

Sequence of Phenylethanolamine N-methyltransferase (Homo sapiens) (P11086 whole entry, looked up): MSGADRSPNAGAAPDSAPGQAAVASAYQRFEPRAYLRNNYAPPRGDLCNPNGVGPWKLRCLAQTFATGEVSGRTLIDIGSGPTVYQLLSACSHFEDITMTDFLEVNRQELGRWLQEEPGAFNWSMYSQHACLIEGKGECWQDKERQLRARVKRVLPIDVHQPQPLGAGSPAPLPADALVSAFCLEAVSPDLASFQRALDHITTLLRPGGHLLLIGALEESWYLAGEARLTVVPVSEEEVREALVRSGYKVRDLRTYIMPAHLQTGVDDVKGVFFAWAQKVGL
Sequence of Catechol O-methyltransferase (Homo sapiens) (P21964 whole entry, looked up): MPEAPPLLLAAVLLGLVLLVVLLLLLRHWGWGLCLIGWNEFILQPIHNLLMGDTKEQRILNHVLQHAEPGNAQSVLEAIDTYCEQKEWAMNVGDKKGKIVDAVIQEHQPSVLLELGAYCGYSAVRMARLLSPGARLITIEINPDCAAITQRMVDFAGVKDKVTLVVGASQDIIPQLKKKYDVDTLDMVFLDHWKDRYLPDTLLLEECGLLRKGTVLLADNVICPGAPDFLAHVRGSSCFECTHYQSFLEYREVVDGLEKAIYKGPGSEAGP
Sequence of Nicotinamide N-methyltransferase (Homo sapiens) (P40261 whole entry, looked up): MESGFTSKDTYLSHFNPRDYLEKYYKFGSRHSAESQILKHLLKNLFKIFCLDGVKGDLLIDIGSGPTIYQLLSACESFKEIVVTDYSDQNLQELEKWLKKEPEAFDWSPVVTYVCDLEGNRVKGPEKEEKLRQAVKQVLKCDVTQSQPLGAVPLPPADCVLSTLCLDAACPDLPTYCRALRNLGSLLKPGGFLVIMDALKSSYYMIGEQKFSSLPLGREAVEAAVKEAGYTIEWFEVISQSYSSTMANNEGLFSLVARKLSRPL
Sequence of Glutathione peroxidase 1 (Homo sapiens) (P07203 whole entry, looked up): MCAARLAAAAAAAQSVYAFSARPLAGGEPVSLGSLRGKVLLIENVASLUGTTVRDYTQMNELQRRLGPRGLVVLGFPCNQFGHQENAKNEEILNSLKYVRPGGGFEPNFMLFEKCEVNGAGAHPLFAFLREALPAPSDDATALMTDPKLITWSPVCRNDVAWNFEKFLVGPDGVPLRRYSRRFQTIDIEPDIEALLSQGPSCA

As to `Cc1noc(C)c1-c1cc2c(cc(C)n2CCN(C)C)c(Nc2ccncn2)n1`, the values for the activity in experiment [1], in experiment [3] and in experiment [4] were -14.2%, -15.3% and -28.6%, respectively. Moreover, the activity change, negative = inhibition in experiment [2] is -6.67% [at 85.7 µM].

As to `Cc1cccc(N2CCN(C(=O)CCc3nnc4n(CC(C)C)c(=O)c5ccccc5n34)CC2)c1C`, the figures for the activity in experiment [1], in experiment [3] and in experiment [4] were 4.82%, -69.8% and 4.08%, respectively. The activity change, negative = inhibition in experiment [2] is 2.51%.

As for `CCN(CC)CCCNC(=O)CCc1nnc2n(Cc3ccccc3)c(=O)c3ccccc3n12`, the activity in experiment [1] is 1.43%; in experiment [3], -2.92%; in experiment [4] it was 0.626%. Moreover, in experiment [2], the activity change, negative = inhibition worked out at 0%.

Turning to `c1ccc(CO[C@H]2COCCN(c3nc4ccccc4o3)C2)cc1`, the activity in experiment [1] was 1.17%; in experiment [3], -5.26%; in experiment [4] it was -0.271%. For the same molecule, the activity change, negative = inhibition in experiment [2] was 2.9% [at 85.7 µM].

On to `Nc1ccccc1NC(=O)c1cnccn1`, for which the Potency entry in experiment [5] was “inactive”.

As for `Cc1ccccc1Sc1ccc(/C=C2\SC(=S)NC2=O)cc1[N+](=O)[O-]`, the activity is -5.04% in experiment [1], -72.5% in experiment [3] and -30.1% in experiment [4]. Further, in experiment [2], the Potency was 42.9 µM (active). For the same molecule, the Potency result in experiment [6] was “inactive”.

`CC(NC(=O)c1ccc2c(=O)nc3c(-c4cccc(F)c4)n[nH]n3c2c1)c1ccc(F)cc1` (stereo not given): the activity in experiment [1] is -18.4%; in experiment [3] it was -28.4%; in experiment [4], -25.5%. For the same molecule, the Potency in experiment [2] was 13.6 µM (active).

Consider `c1ccc(CNc2cc(-c3cc(N4CCCCC4)ncn3)c3cc[nH]c3n2)nc1`, for which the activity in experiment [1] was -16.9%; in experiment [3], -28.9%; in experiment [4], -32%. Moreover, in experiment [2], the activity change, negative = inhibition is -13.9%.

Take `O=C(Cn1c(=O)oc2cc(S(=O)(=O)N3CCCC3)ccc21)Nc1ccc(F)c(Cl)c1`: the values for the activity in experiment [1], in experiment [3] and in experiment [4] were -3.81%, -2.29% and -63.9%, respectively. In addition, in experiment [2], the activity change, negative = inhibition was 1.53%.

For the molecule `CCNC(=O)c1cc2c(-c3cc(C(C)(C)O)ccc3Oc3c(C)cc(F)cc3C)cn(C)c(=O)c2[nH]1`, the Potency result in experiment [5] was “inactive”.

In the case of `O=C(NCc1c(F)cc(F)cc1F)c1cn2c(c(O)c1=O)C(=O)N1C3CCC(C3)OC1C2` (stereo not given), the Potency result in experiment [5] is “inactive”.

As for `CC(=O)N[C@@H](CC(=O)O)C(=O)N[C@@H](CCC(=O)O)C(=O)N[C@H](C(=O)N[C@H](C=O)CC(=O)O)C(C)C`, the Potency entry in experiment [5] is “inactive”.

In the case of `COc1ccc(N2C(=O)c3ccc(-c4ccco4)n3CC2(C)C(=O)NCc2ccccc2)cc1OC` (stereo not given), the activity in experiment [1] was -7.65%; in experiment [3], -17.5%; in experiment [4], -3.81%. The activity change, negative = inhibition in experiment [2] is -2.41%.

Consider `C[C@H]1CC[C@@]2(O)C(C)(C)[C@@H]3CC[C@@]2(C)[C@H]1C3`, for which the Potency entry in experiment [5] was “inactive”.

`CN(C)CC1(O)CCC2(CCN(C(=O)c3cccn3C)CC2)CC1`: the activity in experiment [1] was 7.38%; in experiment [3], 3.1%; in experiment [4], 9.04%. The activity change, negative = inhibition in experiment [2] came to 3.21%.

For the molecule `Cc1noc(C)c1-c1cc(-c2ccc(CN(C)C)cc2)cn2cncc12`, the results for the activity in experiment [1], in experiment [3] and in experiment [4] were -2.27%, -10.7% and -3.78%, respectively. For the same molecule, the activity change, negative = inhibition in experiment [2] was -8.74% [at 85.7 µM].

As to `O=c1cc(-c2ccc(O)cc2)oc2cc(O)c(O)c(O)c12`, the Potency entry in experiment [5] is “inactive”.

Regarding `COc1cccc(CN2CCCC3(CCN(c4cc(C)nc(N)n4)C3)C2)c1OC` (stereo not given), the activity in experiment [1] is -4.01%; in experiment [3] it was -4.87%; in experiment [4] it was -3.6%. In addition, in experiment [2], the activity change, negative = inhibition was -7.75%.

Consider `COc1ccc2cc(CNc3ccc(C)cc3)c(=O)n(CC(=O)Nc3cccc(C(F)(F)F)c3)c2c1`, for which the activity in experiment [1] is -6.71%; in experiment [3], -13.5%; in experiment [4] it was -7.35%. Also, the activity change, negative = inhibition in experiment [2] is -9.44%. Further, the Potency result in experiment [6] is “inactive”.
